PubChem BioAssay AID1159580 (chemical genetic matrix, 2015)
The campaign covered roughly 5,500 compounds. About 2,000 (36%) were called active. Inconclusive results (about 18%) are left out. Cut-off read from the data, not from the text of the source: active = normalized growth mostly below about 0.91 (no sharp cut-off); inconclusive = no clear call, values can overlap the other calls; inactive = mostly above about 0.92. The list shows a part of the results.

Experiment: chemical genetic growth profiling, strain panel (AID 1159580);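 note: tested at 20 µM; growth read once vehicle control cultures reached saturation at 30 °C; 1 = growth at the plate median or of vehicle wells; lower values mean less growth of the strain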
Details: growth OD
[1] = S. cerevisiae deletion strains, locus YAL013W, strain DEP1, active compounds read low
[2] = S. cerevisiae deletion strains, locus YBR021W, strain FUR4, active compounds read low
[3] = S. cerevisiae deletion strains, locus YBR229C, strain ROT2, active compounds read low
[4] = S. cerevisiae deletion strains, locus YCL029C, strain bik1, active compounds read low
[5] = S. cerevisiae deletion strains, locus YDL035C, strain GPR1, active compounds read low
[6] = S. cerevisiae deletion strains, locus YDL074C, strain BRE1, active compounds read low
[7] = S. cerevisiae deletion strains, locus YDL101C, strain DUN1, active compounds read low
[8] = S. cerevisiae deletion strains, locus YDL134C, strain PPH21, active compounds read low
[9] = S. cerevisiae deletion strains, locus YDL185W, strain tfp1, active compounds read low
[10] = S. cerevisiae deletion strains, locus YDL192W, strain arf1, active compounds read low
[11] = S. cerevisiae deletion strains, locus YDR101C, strain arx1, active compounds read low
[12] = S. cerevisiae deletion strains, locus YDR150W, strain NUM1, active compounds read low
[13] = S. cerevisiae deletion strains, locus YDR162C, strain NBP2, active compounds read low
[14] = S. cerevisiae deletion strains, locus YDR318W, strain mcm21, active compounds read low
[15] = S. cerevisiae deletion strains, locus YDR388W, active compounds read low
[16] = S. cerevisiae deletion strains, locus YDR502C, strain sam2, active compounds read low
[17] = S. cerevisiae deletion strains, locus YEL061C, strain CIN8, active compounds read low
[18] = S. cerevisiae deletion strains, locus YER110C, active compounds read low
[19] = S. cerevisiae deletion strains, locus YER155C, strain BEM2, active compounds read low
[20] = S. cerevisiae deletion strains, locus YER167W, strain BCK2, active compounds read low
[21] = S. cerevisiae deletion strains, locus YGL078C, strain dbp3, active compounds read low
[22] = S. cerevisiae deletion strains, locus YGL086W, strain mad1, active compounds read low
[23] = S. cerevisiae deletion strains, locus YGL248W, strain PDE1, active compounds read low
[24] = S. cerevisiae deletion strains, locus YGR078C, strain PAC10, active compounds read low
[25] = S. cerevisiae deletion strains, locus YGR135W, strain pre9, active compounds read low
[26] = S. cerevisiae deletion strains, locus YGR229C, strain SMI1, active compounds read low
[27] = S. cerevisiae deletion strains, locus YGR252W, strain gcn5, active compounds read low
[28] = S. cerevisiae deletion strains, locus YHR030C, strain SLT2, active compounds read low
[29] = S. cerevisiae deletion strains, locus YHR079C, strain IRE1 (second series), active compounds read low
[30] = S. cerevisiae deletion strains, locus YHR094C, strain hxt1, active compounds read low
[31] = S. cerevisiae deletion strains, locus YHR129C, strain ARP1, active compounds read low
[32] = S. cerevisiae deletion strains, locus YHR200W, strain rpn10, active compounds read low
[33] = S. cerevisiae deletion strains, locus YIL066C, strain RNR3, active compounds read low
[34] = S. cerevisiae deletion strains, locus YIL073C, strain SPO22, active compounds read low
[35] = S. cerevisiae deletion strains, locus YIL125W, strain kgd1, active compounds read low
[36] = S. cerevisiae deletion strains, locus YIR030C, strain dcg1, active compounds read low
[37] = S. cerevisiae deletion strains, locus YJL095W, strain BCK1, active compounds read low
[38] = S. cerevisiae deletion strains, locus YJL134W, strain LCB3, active compounds read low
[39] = S. cerevisiae deletion strains, locus YJL168C, strain set2, active compounds read low
[40] = S. cerevisiae deletion strains, locus YJL187C, strain SWE1 (second series), active compounds read low
[41] = S. cerevisiae deletion strains, locus YJR043C, strain POL32, active compounds read low
[42] = S. cerevisiae deletion strains, locus YJR075W, strain HOC1, active compounds read low
[43] = S. cerevisiae deletion strains, locus YKL009W, strain mrt4, active compounds read low
[44] = S. cerevisiae deletion strains, locus YKL068W, active compounds read low
[45] = S. cerevisiae deletion strains, locus YKL085W, strain MDH1 (second series), active compounds read low
[46] = S. cerevisiae deletion strains, locus YKL085W, strain MDH1, active compounds read low
[47] = S. cerevisiae deletion strains, locus YKL190W, strain CNB1, active compounds read low
[48] = S. cerevisiae deletion strains, locus YKR001C, strain vps1, active compounds read low
[49] = S. cerevisiae deletion strains, locus YLR039C, strain RIC1, active compounds read low
[50] = S. cerevisiae deletion strains, locus YLR058C, strain SHM2, active compounds read low
[51] = S. cerevisiae deletion strains, locus YLR102C, strain apc9, active compounds read low
[52] = S. cerevisiae deletion strains, locus YLR262C, strain YPT6, active compounds read low
[53] = S. cerevisiae deletion strains, locus YLR268W, strain sec22, active compounds read low
[54] = S. cerevisiae deletion strains, locus YLR330W, strain CHS5, active compounds read low
[55] = S. cerevisiae deletion strains, locus YLR342W, strain FKS1 (second series), active compounds read low
[56] = S. cerevisiae deletion strains, locus YLR371W, strain rom2, active compounds read low
[57] = S. cerevisiae deletion strains, locus YLR418C, strain cdc73, active compounds read low
[58] = S. cerevisiae deletion strains, locus YML016C, strain PPZ1, active compounds read low
[59] = S. cerevisiae deletion strains, locus YML032C, strain rad52, active compounds read low
[60] = S. cerevisiae deletion strains, locus YML124C, strain tub3, active compounds read low
[61] = S. cerevisiae deletion strains, locus YMR078C, strain ctf18, active compounds read low
[62] = S. cerevisiae deletion strains, locus YMR223W, strain ubp8, active compounds read low
[63] = S. cerevisiae deletion strains, locus YMR263W, strain SAP30, active compounds read low
[64] = S. cerevisiae deletion strains, locus YMR307W, strain GAS1, active compounds read low
[65] = S. cerevisiae deletion strains, locus YNL067W, strain RPL9B, active compounds read low
[66] = S. cerevisiae deletion strains, locus YNL128W, strain TEP1, active compounds read low
[67] = S. cerevisiae deletion strains, locus YNL153C, strain GIM3, active compounds read low
[68] = S. cerevisiae deletion strains, locus YNL233W, strain BNI4, active compounds read low
[69] = S. cerevisiae deletion strains, locus YNL250W, strain rad50, active compounds read low
[70] = S. cerevisiae deletion strains, locus YNL271C, strain bni1, active compounds read low
[71] = S. cerevisiae deletion strains, locus YNL298W, strain CLA4, active compounds read low
[72] = S. cerevisiae deletion strains, locus YNL307C, strain MCK1, active compounds read low
[73] = S. cerevisiae deletion strains, locus YNL322C, strain KRE1, active compounds read low
[74] = S. cerevisiae deletion strains, locus YNR052C, strain pop2, active compounds read low
[75] = S. cerevisiae deletion strains, locus YOL006C, strain TOP1, active compounds read low
[76] = S. cerevisiae deletion strains, locus YOL012C, strain htz1
[77] = S. cerevisiae deletion strains, locus YOL147C, strain pex11, active compounds read low
[78] = S. cerevisiae deletion strains, locus YOR061W, strain CKA2, active compounds read low
[79] = S. cerevisiae deletion strains, locus YOR069W, strain VPS5, active compounds read low
[80] = S. cerevisiae deletion strains, locus YOR136W, strain idh2, active compounds read low
[81] = S. cerevisiae deletion strains, locus YOR144C, strain elg1, active compounds read low
[82] = S. cerevisiae deletion strains, locus YOR184W, strain ser1, active compounds read low
[83] = S. cerevisiae deletion strains, locus YOR316C, strain cot1, active compounds read low
[84] = S. cerevisiae deletion strains, locus YPL055C, strain LGE1, active compounds read low
[85] = S. cerevisiae deletion strains, locus YPL241C, strain CIN2, active compounds read low
[86] = S. cerevisiae deletion strains, locus YPR119W, strain clb2, active compounds read low
[87] = S. cerevisiae deletion strains, locus YPR141C, strain kar3, active compounds read low
[88] = S. cerevisiae deletion strains, locus YPR163C, strain tif3, active compounds read low
[89] = S. cerevisiae deletion strains, locus YPR167C, strain met16, active compounds read low
[90] = S. cerevisiae deletion strains, strain wtn01, active compounds read low
[91] = S. cerevisiae strains, strain wild type, active compounds read low

Measured: normalized growth

CCOP(=S)(OCC)SCCSCC
inactive: [1] 0.992 | [2] 1 | [3] 0.955 | [4] 0.977 | [5] 0.964 | [6] 0.896 | [7] 0.977 | [8] 0.983 | [9] 0.956 | [10] 0.981 | [11] 0.991 | [12] 0.975 | [13] 0.967 | [14] 0.97 | [15] 0.984 | [16] 0.986 | [17] 0.983 | [18] 0.985 | [19] 0.989 | [20] 0.992 | [21] 0.996 | [22] 0.991 | [23] 0.972 | [24] 0.965 | [25] 0.982 | [26] 0.968 | [27] 0.992 | [28] 0.992 | [29] 0.997 | [30] 0.991 | [31] 0.976 | [32] 0.994 | [33] 0.977 | [34] 0.982 | [35] 0.975 | [36] 0.996 | [37] 0.97 | [38] 0.98 | [39] 0.992 | [40] 0.979 | [41] 0.991 | [42] 0.961 | [43] 0.944 | [44] 0.977 | [45] 0.979 | [46] 0.979 | [47] 0.964 | [48] 0.976 | [49] 0.937 | [50] 0.972 | [51] 0.988 | [52] 0.878 | [53] 0.975 | [54] 0.974 | [55] 1.03 | [56] 0.999 | [57] 0.947 | [58] 0.982 | [59] 0.99 | [60] 0.995 | [61] 0.978 | [62] 0.992 | [63] 0.975 | [64] 1.04 | [65] 0.972 | [66] 0.945 | [67] 0.978 | [68] 0.99 | [69] 0.979 | [70] 0.994 | [71] 0.982 | [72] 0.993 | [73] 0.976 | [74] 0.998 | [75] 0.846 | [76] 0.792 | [77] 0.991 | [78] 0.96 | [79] 0.997 | [80] 0.995 | [81] 0.99 | [82] 0.956 | [83] 0.973 | [84] 0.949 | [85] 0.976 | [86] 0.99 | [87] 0.968 | [88] 0.999 | [89] 0.988 | [90] 0.995 | [91] 0.979

CCOP(=S)(OCC)SCSCC
inactive: [1] 1 | [2] 0.979 | [3] 1 | [4] 1 | [5] 0.986 | [6] 0.963 | [7] 1 | [8] 0.998 | [9] 1.01 | [10] 1 | [11] 0.993 | [12] 0.994 | [13] 0.969 | [14] 1.01 | [15] 1 | [16] 1 | [17] 1.01 | [18] 1 | [19] 1 | [20] 1 | [21] 1 | [22] 0.998 | [23] 1 | [24] 0.99 | [25] 1.01 | [26] 0.998 | [27] 0.993 | [28] 1 | [29] 1.01 | [30] 0.997 | [31] 1.01 | [32] 1.01 | [33] 1.01 | [34] 1.06 | [35] 1 | [36] 1.01 | [37] 0.993 | [38] 1 | [39] 1.01 | [40] 1.01 | [41] 1.01 | [42] 1 | [43] 1.01 | [44] 1.01 | [45] 1 | [46] 1 | [47] 1.01 | [48] 0.998 | [49] 1.01 | [50] 1.01 | [51] 1.02 | [52] 0.953 | [53] 0.991 | [54] 0.999 | [55] 1.03 | [56] 1.02 | [57] 0.943 | [58] 1 | [59] 1 | [60] 1.01 | [61] 1 | [62] 1.01 | [63] 0.952 | [64] 1.02 | [65] 0.988 | [66] 1 | [67] 1 | [68] 1 | [69] 1.01 | [70] 1 | [71] 1.02 | [72] 1 | [73] 1.01 | [74] 1.01 | [75] 0.985 | [76] 0.793 | [77] 1 | [78] 0.994 | [79] 1 | [80] 1 | [81] 0.996 | [82] 1.01 | [83] 1 | [84] 0.974 | [85] 0.998 | [86] 0.997 | [87] 1.01 | [88] 1.01 | [89] 1.01 | [90] 1.01 | [91] 1.01
